Measured values from PubChem BioAssay (NCI).
Compounds without any hit were thinned out: in the full panel of roughly 83,000, 20% have a hit.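 A percent growth of 40 corresponds to 60% growth inhibition; 0 means no net growth; -100 means all cells died. Active threshold: below 10.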 The source made the active and inactive calls.

Tests used:
Assay in all cases: NCI-60 one-dose screen, 48 h (100 = growth as untreated, 0 = no growth, -100 = all killed)
[1] = tested on: SR leukemia; details: 10 µM unless noted
[2] = tested on: RPMI-8226 leukemia; details: 10 µM unless noted
[3] = tested on: OVCAR-8 ovarian; details: 10 µM unless noted
[4] = tested on: OVCAR-5 ovarian; details: 10 µM unless noted
[5] = tested on: OVCAR-4 ovarian; details: 10 µM
[6] = tested on: SK-OV-3 ovarian; details: 10 µM unless noted
[7] = tested on: IGROV1 ovarian; details: 10 µM unless noted
[8] = tested on: OVCAR-3 ovarian; details: 10 µM unless noted
[9] = tested on: HS 578T breast; details: 10 µM unless noted
[10] = tested on: NCI/ADR-RES ovarian; details: 10 µM unless noted
[11] = tested on: T-47D breast; details: 10 µM unless noted
[12] = tested on: MDA-MB-435 melanoma; details: 10 µM unless noted
[13] = tested on: SW-620 colon; details: 10 µM unless noted
[14] = tested on: MCF7 breast; details: 10 µM unless noted
[15] = tested on: HCT-116 colon; details: 10 µM unless noted
[16] = tested on: HCC-2998 colon; details: 10 µM unless noted
[17] = tested on: KM12 colon; details: 10 µM unless noted
[18] = tested on: BT-549 breast; details: 10 µM unless noted

Measured: growth

C[C@]12CCc3c(ccc4cc(O)ccc34)[C@@H]1CC[C@H]2O
inactive: [1] 74.3% | [2] 94.6% | [3] 103% | [4] 107% | [5] 96.1% | [6] 121% | [7] 110% | [8] 94.9% | [9] 29.8% | [10] 101% | [11] 91.8% | [12] 80.1% | [13] 99.1% | [14] 116% | [15] 102% | [16] 107% | [17] 98.1%

CC1Cc2c(ncnc2-n2cnc3ccccc32)N(C)c2ccccc21 (stereo unspecified)
inactive: [1] 15.2% | [2] 26.2% | [3] 44.1% | [4] 95.2% | [5] 65.2% | [6] 17.2% | [7] 62.5% | [8] 14.7% | [9] 36.6% | [11] 33.3% | [13] 17.7% | [14] 18.2% | [15] 21.3% | [16] 64.8% | [17] 27.8%
active: [10] 9.36% | [12] -23.7%

Nc1cc(Cl)cc2cccnc12
inactive: [1] 94% | [2] 92.9% | [3] 111% | [4] 101% | [5] 117% | [6] 95% | [7] 126% | [8] 119% | [9] 114% | [10] 101% | [11] 112% | [12] 106% | [13] 102% | [14] 95.2% | [15] 109% | [16] 93.5% | [17] 101%

CCCCCn1sc(=O)n(Cc2ccc(CNC(=O)OCc3ccc4cccc(O)c4n3)cc2)c1=O
inactive: [6] 41.7% | [9] 10.8% | [17] 11.8%
active: [1] 4.06% | [2] -14.6% | [3] 8.91% | [4] -42.3% | [5] -50.6% | [7] -85.9% | [8] -84.5% | [10] -11.6% | [11] -47.3% | [12] -70.1% | [13] -48.5% | [14] 0.802% | [15] -76.9% | [16] 5.53%

Cc1ccc2c(n1)C(=O)C(Cl)=C(Nc1ccc(N3CCN(C)CC3)cc1)C2=O
inactive: [6] 89.9% | [9] 58% | [10] 27.6% | [16] 95.3% | [17] 92.1%
active: [1] -5.05% | [2] -32.6% | [3] -62.6% | [4] -7.55% | [5] -100% | [7] -83.5% | [8] -100% | [11] -61.1% | [12] -99.1% | [13] -69.8% | [14] -61.9% | [15] -64.9%

Cc1cccc(/C=C2\N=C(c3ccccc3)N(c3ccc(S(N)(=O)=O)cc3)C2=O)c1
inactive: [1] 69.6% | [2] 99.3% | [3] 73% | [4] 99.1% | [5] 77.1% | [6] 98.8% | [7] 96.2% | [8] 102% | [9] 76.1% | [10] 88.7% | [11] 85.2% | [13] 104% | [14] 82.1% | [15] 83.9% | [16] 99.8% | [17] 98.1%

O=C(NCCO)c1cccnc1
inactive: [1] 103% | [2] 95.4% | [3] 102% | [4] 103% | [5] 110% | [6] 97.4% | [7] 100% | [8] 111% | [9] 92.1% | [10] 96.5% | [18] 108% | [12] 106% | [13] 96.1% | [14] 98.5% | [15] 99% | [16] 103%

CCCCC(CCCCCC(CCCC)C1NC(C)Cc2cc(OC)c(OC)cc21)C1NC(C)Cc2cc(OC)c(OC)cc21 (stereo unspecified)
active: [1] -79.2% | [2] -48.3% | [3] -74.3% | [4] -96.4% | [5] -90.1% | [6] -87.3% | [7] -34.8% | [8] -94.2% | [9] -38.6% | [10] -88.3% | [11] -76.8% | [12] -73.4% | [13] -80.8% | [14] -95.1% | [15] -97.5% | [16] -97.3% | [17] -94.7%

CN(C)c1ccc(N=Nc2ccc3ccccc3c2)cc1
inactive: [1] 61.8% | [2] 79.7% | [3] 98.2% | [4] 104% | [5] 76.7% | [6] 96% | [7] 77.8% | [8] 88.7% | [9] 98.4% | [10] 98.1% | [18] 101% | [12] 101% | [13] 96.9% | [14] 43.9% | [15] 66% | [16] 99.8% | [17] 92.8%
